# According to ChEMBL document CHEMBL5308504, “Tm Shift (DSF) assay results for EUbOPEN Chemogenomics Library” (2023):
# Several values for one entry are separate records, joined by “and”; a condition that tells them apart may be missing. Equal entries are not always repeated.
# Columns and labels:
# [1] = target: Bromodomain-containing protein 4 (Homo sapiens) (UniProt O60885); details: Compound concentration 20.0 uM, Protein concentration 2.0 uM, Result type QC Liability
# [2] = target: T1, Transcription intermediary factor 1-alpha (Homo sapiens) (UniProt O15164); details: Compound concentration 20.0 uM, Protein concentration 2.0 uM, Result type QC Liability
# T1 sequence (whole entry): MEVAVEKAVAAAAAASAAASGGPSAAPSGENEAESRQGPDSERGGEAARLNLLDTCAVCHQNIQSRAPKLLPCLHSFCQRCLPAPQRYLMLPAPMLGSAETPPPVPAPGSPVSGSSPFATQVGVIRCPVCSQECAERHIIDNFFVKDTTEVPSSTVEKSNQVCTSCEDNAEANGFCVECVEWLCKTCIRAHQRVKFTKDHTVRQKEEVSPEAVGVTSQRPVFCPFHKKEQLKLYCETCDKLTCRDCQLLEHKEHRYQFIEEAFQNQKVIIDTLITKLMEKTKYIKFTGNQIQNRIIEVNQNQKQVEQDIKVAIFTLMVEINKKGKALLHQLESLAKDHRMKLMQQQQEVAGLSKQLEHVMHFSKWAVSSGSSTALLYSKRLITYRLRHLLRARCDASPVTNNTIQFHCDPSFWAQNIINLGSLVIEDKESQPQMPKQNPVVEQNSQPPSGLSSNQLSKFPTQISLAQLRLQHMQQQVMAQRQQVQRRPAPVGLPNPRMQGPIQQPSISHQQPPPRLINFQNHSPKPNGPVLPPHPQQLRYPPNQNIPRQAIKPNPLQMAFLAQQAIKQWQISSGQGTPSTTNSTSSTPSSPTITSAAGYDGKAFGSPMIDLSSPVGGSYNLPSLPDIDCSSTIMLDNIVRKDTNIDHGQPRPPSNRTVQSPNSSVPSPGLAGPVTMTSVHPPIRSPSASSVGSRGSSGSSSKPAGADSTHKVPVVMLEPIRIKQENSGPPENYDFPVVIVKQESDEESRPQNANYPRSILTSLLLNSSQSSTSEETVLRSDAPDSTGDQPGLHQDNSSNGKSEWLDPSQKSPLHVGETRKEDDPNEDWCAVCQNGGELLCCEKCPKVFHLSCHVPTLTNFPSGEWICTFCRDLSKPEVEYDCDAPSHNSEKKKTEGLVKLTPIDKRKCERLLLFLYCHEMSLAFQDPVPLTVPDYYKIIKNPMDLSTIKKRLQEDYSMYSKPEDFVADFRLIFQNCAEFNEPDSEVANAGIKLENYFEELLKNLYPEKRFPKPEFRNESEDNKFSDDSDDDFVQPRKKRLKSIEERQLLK
SMILES,ΔTm [1],ΔTm [2]
Cc1cc(NC(=O)c2cccc(NC(=O)/C=C/CN(C)C)c2)ccc1Nc1nccc(-c2cccnc2)n1,-1.31 °C,-1.44 °C
CNc1[nH]c(Nc2ccc(C(=O)N3CCOCC3)cc2OC)nc2ncc(Cl)c1-2,-0.77 °C,-2.36 °C
CC(=O)c1c(C)c2cnc(Nc3ccn(C)n3)nc2n(C2CCCC2)c1=O,-0.76 °C,-2.16 °C
Cc1cccc(-c2[nH]c(CNc3ccccc3F)nc2-c2ccc3ncnn3c2)n1,-1.53 °C,-2.12 °C
N#CN1CC[C@H](C(=O)Nc2nc3c(s2)CN(C(=O)CN=[N+]=[N-])CC3)C1,-0.19 °C,-1.13 °C
COc1ccc(C(F)(F)F)cc1NC(=O)Nc1ccc(Oc2cc(C)nc(N)n2)c2ccccc12,-0.19 °C,-0.94 °C
COc1cc(CN(CCN)C(=O)N[C@@H](C)c2ccccc2)ccc1OCc1ccccc1,-1.26 °C,-0.9 °C
Cc1cc(CN(CC(=O)Nc2ccc(Cl)cc2Cl)C2CCCCC2)ccc1OCC(=O)O,-1.17 °C,-0.29 °C
CC(C)c1nc2c(c3c1[C@@H](c1ccc(C(F)(F)F)cc1)OC31CCOCC1)[C@@H](O)CC(C)(C)C2,-1.67 °C,0.17 °C
CC(C)N(CCCCOCC(=O)O)c1cnc(-c2ccccc2)c(-c2ccccc2)n1,-1.87 °C,-0.66 °C
COc1ccc(-c2cc3c(C)nc(N)nc3n([C@H]3CC[C@H](OCCO)CC3)c2=O)cn1,-0.11 °C,-2.05 °C
O=C(O)CCCc1cc2cc(Cl)ccc2n1S(=O)(=O)c1ccc2ncsc2c1,-3.71 °C,-1.33 °C
CCOc1cc(CC(=O)N[C@@H](CC(C)C)c2ccccc2N2CCCCC2)ccc1C(=O)O,-0.4 °C,-1.24 °C
COc1ccc(CSc2nnc(-c3ccc4ncsc4c3)o2)cc1C(F)(F)F,-5.83 °C,-2.33 °C
Cc1nccn1-c1ccc(Sc2cccc(C3(C(N)=O)CCOCC3)c2)cc1,-0.68 °C,-1.02 °C
COc1cc2nc(C)nc(N[C@H](C)c3cc(N)cc(C(F)(F)F)c3)c2cc1O[C@H]1CCOC1,0 °C,0.8 °C
CC(C)S(=O)(=O)c1ccccc1Nc1nc(N[C@@H]2CCCN(CCCCCCCNC(=O)COc3cccc4c3C(=O)N(C3CCC(=O)NC3=O)C4=O)C2)ncc1Cl (stereo not given in full),1.89 °C,0 °C
CC1(C)Cc2nc(C3CCCC3)c([C@@H](F)c3ccc(C(F)(F)F)cc3)c(C3CCCCC3)c2[C@@H](O)C1,0.17 °C,0.34 °C
CN1C(=O)Cc2ccc(-c3ccc(C[C@@H](C#N)NC(=O)[C@@H]4N[C@H]5CC[C@@H]4C5)c(F)c3)cc21,-1.1 °C,0.19 °C
Clc1ccc(-c2nc3sccn3c2/C=N/OCc2ccc(Cl)c(Cl)c2)cc1,-1.58 °C,-1.95 °C
CSc1ccc(C[C@@H](C)C(=O)O)cc1Nc1nc(N2CC[C@H](N(C)C)C2)cc(C(F)F)c1C#N,0.52 °C,0.57 °C
CCN(C(=O)c1cc(F)ccc1Oc1cncnc1N1CC2(CCN(C[C@H]3CC[C@H](NS(=O)(=O)CC)CC3)CC2)C1)C(C)C,-1.64 °C,-1.14 °C
CC(=O)Nc1nc(C)c(S(=O)(=O)Nc2ccc(C(O)(C(F)(F)F)C(F)(F)F)cc2)s1,-1.81 °C,-0.92 °C
CN(C)C(=O)Cn1cc(-c2ccc(-c3nnc4ccccn34)cc2)cn1,-1.96 °C,0.35 °C
CC[C@H](CC(=O)O)n1c(=O)c2ncccc2n(Cc2cn(C)c3cc(C)cc(C)c23)c1=O,-1.38 °C and -3.06 °C,0.26 °C and -1.81 °C

SMILES,ΔTm [1],ΔTm [2]
CC(=O)c1ccc2c(c1)/C(=C(/NC1CCN(C)CC1)c1ccc3c(c1)OCO3)C(=O)N2,-0.52 °C,0.21 °C
COc1cccc(Cn2cc(C(=O)Nc3ccc(C)c(S(=O)(=O)N4CCOCC4)c3)c(-c3ccc(C)cc3)n2)c1,1.27 °C,4.1 °C
COc1c(NC(=O)c2cc3cccc(Oc4ccnc(C(=O)N5CCN(C)CC5)c4)c3n2C)cc(C(C)(C)C)cc1NS(C)(=O)=O,-2.76 °C,-2.21 °C
O=C1Nc2nc(-c3c(O)cccc3OCC3CC3)cc([C@@H]3CCCNC3)c2CO1,-0.38 °C,0.45 °C
CN[C@@H](C)C(=O)N[C@H](C(=O)N1CCC[C@H]1c1nc(C(=O)c2ccc(F)cc2)cs1)C1CCCCC1,-3.21 °C,-1.98 °C
Cn1ncc(NC(=O)c2nc(-c3c(F)cccc3F)sc2N)c1N1CC[C@@H](N)[C@H](F)CC1,-1.02 °C,-1.63 °C
CO[C@H]1CC[C@H](N(c2cc(F)c(Oc3ncc(Cn4nccn4)cc3C(F)(F)F)cc2C(=O)O)C(=O)[C@H]2CC[C@H](C)CC2)CC1,0.94 °C,-0.09 °C
CC(C)Nc1ncnc2cc(OCc3cccc([S@@](C)(=N)=O)c3)c(Br)cc12,0.34 °C,0.14 °C
CCN1C(=O)c2cc(C)ccc2N(C)c2ncccc21,-1.19 °C,0.2 °C
O=C(Nc1ccc(OC(F)(F)Cl)cc1)c1cnc(N2CC[C@@H](O)C2)c(-c2cc[nH]n2)c1,0 °C,-3.05 °C
COc1cc2ncnc(Nc3ccc(F)c(Cl)c3)c2cc1OCCN(C)C[C@H](C)O,-3.09 °C,-1.09 °C
CC(C)C(=O)N1CCC(c2cn(C)c3ncc(NC(=O)c4cccc(C#N)c4)c(C(F)(F)F)c23)CC1,-2.27 °C,-2.5 °C
N#Cc1cccc(-c2c[nH]c3ncnc(N4CCOCC4)c23)c1,-2.27 °C,-2.93 °C
O=C1CCCc2[nH]c(-c3ccnc(NCC4CC4)c3)c(Nc3ccccc3)c21,-0.67 °C,-0.08 °C
CC[C@@H](Nc1c(C#N)c(-c2ccc(-c3cccc(C)c3F)cc2)nc2cnccc12)C(=O)O,-1.25 °C,-1.3 °C
CCNC1=N[C@@H]2[C@@H](O)[C@H](O)[C@@H](CO)O[C@@H]2S1,-1.49 °C,-2.58 °C
CNC(=O)c1nnc(NC(=O)C2CC2)cc1Nc1cccc(-c2ncn(C)n2)c1OC,-2.45 °C,-4.06 °C
CCn1c(-c2nonc2N)nc2cncc(C(=O)N3CC[C@H](N)C3)c21,-0.13 °C,-1.91 °C
CC[C@H](Nc1c(C#N)c(-c2ccc(-c3cccc(C)c3F)cc2)nc2cnccc12)C(=O)O,-2.07 °C,-1.52 °C
COc1cc(-c2cn(C)c(=O)c3cnccc23)c(OC)cc1CN(C)C,-0.72 °C,0.32 °C
NS(=O)(=O)c1ccc(Nc2nc(OCC3CCCCC3)c3nc[nH]c3n2)cc1,0.59 °C,-0.84 °C
Cc1cnc(Nc2ccc(C(=O)N3CCN(C)CC3)cc2)nc1N[C@@H]1CCC[C@@H]1C(N)=O,-1.32 °C,-3.2 °C
CNC(=O)c1c[nH]c2ccc(Nc3nccc(-c4ccccn4)n3)cc12,-1.78 °C,-0.94 °C
CN(C)C(=O)c1sc2nc(N3CCC(S(C)(=O)=O)CC3)cc(C(F)(F)F)c2c1N,-3.42 °C and 1.01 °C,0.17 °C and 0.19 °C
COc1cc2nc(-c3cc(F)ccc3O)nc(N[C@@H]3CNC[C@H]3C(C)(C)O)c2cc1OC,1.15 °C,-1.27 °C

SMILES,ΔTm [1],ΔTm [2]
N[C@@H]1CCCC[C@H]1Oc1ccc2ncc(-c3cc4ccccc4o3)n2n1,-0.47 °C,-0.16 °C
Cc1csc(-c2nnc(Nc3ccc(Oc4ncccc4-c4ccnc(N)n4)cc3)c3ccccc23)c1,11.5 °C,-1.04 °C
O=C1COc2cc(C(=O)N(Cc3ccc(C(=O)Nc4ccncn4)cc3)C3CC3)ccc2N1,0.06 °C,-2.92 °C
O=C1Nc2ccc(C(=O)c3ccco3)cc2C1=Cc1cc(Cl)c(O)c(Cl)c1,0.79 °C,-3.45 °C
CNc1nc(Nc2ccc(C(=O)N3CCOCC3)cc2OC)ncc1Cl,-0.71 °C,-2.04 °C
CCOC(=O)c1cc2cc(-c3cc(C(=O)NCc4ccc(C(=O)O)cc4)nn3C)ccc2[nH]1,-0.14 °C,0.44 °C
Oc1c(-c2cccnc2)cnn1-c1ccccn1,-1.85 °C,0.29 °C
CNC(=O)c1ccc(C)c(-n2c(C)cc(OCc3ccc(F)cc3F)c(Br)c2=O)c1,-1.55 °C,-2.58 °C
CC(C)(C)c1cc(NC(=O)c2csc(Nc3ccccn3)n2)no1,1.16 °C,1.12 °C
COC(=O)Nc1nc2c(s1)-c1c(c(-c3cccnc3)nn1-c1ccc(C3(N(C)C)CC3)cc1)CC2,-1.63 °C,-3.18 °C
N[C@@H](CC(=O)O)Cn1nnc(-c2ccc(Oc3ncc(Cl)cc3F)cc2)n1,-12.6 °C,-0.53 °C
CN(C)[C@H]1C[C@H](n2cnc(-c3ccc(F)cn3)c2-c2ccnc3[nH]ccc23)C1,-2.13 °C,-2.35 °C
CC1(C)CCC(CN2CCN(c3ccc(C(=O)NS(=O)(=O)c4ccc(NCC5CCOCC5)c([N+](=O)[O-])c4)c(Oc4cnc5[nH]ccc5c4)c3)CC2)=C(c2ccc(Cl)cc2)C1,-1.82 °C,-1.45 °C
c1ccc(C2CCN(c3cnc4c(N5CCOCC5)nccn34)CC2)cc1,-0.69 °C,-1.25 °C
CN1CCN(c2ccc(Nc3ncc4cc5n(c4n3)C3(CCCCC3)CNC5=O)nc2)CC1,-0.66 °C,-0.72 °C
O=C(O)c1cc(-c2ccccc2)ccc1O,-1.31 °C,-1.78 °C
Cc1ccc(-n2nc(C(C)(C)C)cc2NC(=O)Nc2ccc(OCCN3CCOCC3)c3ccccc23)cc1,0 °C and -1.27 °C,-0.19 °C and -3.17 °C
COc1cc(N2CCN(C)CC2)ccc1Nc1ncc2c(n1)N(C)c1ccccc1C(=O)N2CC(F)(F)F,-1.21 °C,-2.27 °C
CN(C)c1ncc2cc(-c3ccc(-c4ncccc4F)cc3Cl)c(=O)n(C[C@H]3OC[C@H](N)CO3)c2n1,-2 °C,-2.59 °C
O=C(N[C@H]1CCC[C@H](CO)C1)C1CCN(c2nc3cc(Cl)c(-c4ccc(Cl)cc4)cc3o2)CC1,-3.15 °C,1.95 °C
N#C/C(=C\c1ccc(O)c(O)c1)C(=O)OCCc1cccs1,-0.61 °C,0.49 °C
O=C(O)Cc1cc(I)c(Oc2ccc(O)c(I)c2)c(I)c1,-5.23 °C,-2.6 °C
Cc1ccc(C(=O)Nc2cc(N3CCN(C)CC3)cc(C(F)(F)F)c2)cc1-n1cc(-c2cnn(C)c2C)nn1,-2.13 °C,-1.79 °C
C[C@@]1(Cc2ccc(C#N)cc2)C(=O)N(c2cc(Cl)cc(Cl)c2)c2ncc(C(=O)NC3(c4nc(C5CCC5)no4)CC3)n21,10.3 °C,0.39 °C
COc1cc2c(NC3CCN(C(C)C)CC3)nc(C3CCCCC3)nc2cc1OCCCN1CCCC1,-2.43 °C,-2.96 °C
